Measured values taken from paper PMC5540273 (PLoS ONE, 2017).

Columns and labels:
AAK1 = conditions: concentration: 1 μM, replicates: in singlicate; n = 1
ABL1-nonphosphorylated = conditions: concentration: 1 μM, replicates: in singlicate; n = 1
ABL1-phosphorylated = conditions: concentration: 1 μM, replicates: in singlicate; n = 1
ABL2 = conditions: concentration: 1 μM, replicates: in singlicate; n = 1
ACVR1B = conditions: concentration: 1 μM, replicates: in singlicate; n = 1
ACVR1 = conditions: concentration: 1 μM, replicates: in singlicate; n = 1
p38-alpha = system: T1, p38-alpha
T1 construct: gene MAPK14

p38-beta = system: T2, p38-beta
T2 construct: gene MAPK11

YSK4 = system: T3, YSK4
T3 construct: gene MAP3K19
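Wherever %Inh is given: KINOMEscan kinase panel screen.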
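Wherever Kd is given: kd values determined as follow-up on hits from a single-replicate KINOMEscan panel screen.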

## CCCCCc1nc2c(N)ncnc2n1CCCCC [SKF-97255]
AAK1
  %Inh: 6%
ABL1-nonphosphorylated
  %Inh: 31%
ABL1-phosphorylated
  %Inh: 30%
ABL2
  %Inh: 0%
ACVR1B
  %Inh: 26%
ACVR1
  %Inh: 0%

## COc1cc2c(cc1OC[C@@H](O)CO)ncc1c3ccc(C#N)cc3[nH]c21
AAK1
  %Inh: 78%
ABL1-nonphosphorylated
  %Inh: 49%
ABL1-phosphorylated
  %Inh: 21%
ABL2
  %Inh: 0%
ACVR1B
  %Inh: 0%
ACVR1
  %Inh: 0%

## Cc1c2ccc(N(C)c3ccnc(Nc4cccc(S(N)(=O)=O)c4)n3)cc2nn1Cc1ccccc1.Cl.Cl [GW787226]
AAK1
  %Inh: 2%
ABL1-nonphosphorylated
  %Inh: 98.4%
ABL1-phosphorylated
  %Inh: 61%
ABL2
  %Inh: 71%
ACVR1B
  %Inh: 6%
ACVR1
  %Inh: 0%

## Fc1ccc(-c2ncn(CCCN3CCOCC3)c2-c2ccccn2)cc1 [SB-211742]
AAK1
  %Inh: 0%
ABL1-nonphosphorylated
  %Inh: 39%
ABL1-phosphorylated
  %Inh: 12%
ABL2
  %Inh: 7%
ACVR1B
  %Inh: 1%
ACVR1
  %Inh: 0%

## O=C(NCCNc1ccnc(Nc2ccc(F)cc2)n1)Nc1ccccc1F [GSK1379880]
AAK1
  %Inh: 0%
ABL1-nonphosphorylated
  %Inh: 0%
ABL1-phosphorylated
  %Inh: 0%
ABL2
  %Inh: 24%
ACVR1B
  %Inh: 0%
ACVR1
  %Inh: 0%

## COc1cc2ncn(-c3cc(OCc4sccc4Cl)c(C(N)=O)s3)c2cc1OC [GSK448459]
AAK1
  %Inh: 42%
ABL1-nonphosphorylated
  %Inh: 0%
ABL1-phosphorylated
  %Inh: 3%
ABL2
  %Inh: 17%
ACVR1B
  %Inh: 0%
ACVR1
  %Inh: 18%

## O=c1cc(N2CCOCC2)nc2n(Cc3cccc(F)c3)ccn12 [GSK2297430]
AAK1
  %Inh: 5%
ABL1-nonphosphorylated
  %Inh: 0%
ABL1-phosphorylated
  %Inh: 0%
ABL2
  %Inh: 2%
ACVR1B
  %Inh: 0%
ACVR1
  %Inh: 1%

## O=c1cc(N2CCOCC2)nc2n(Cc3cccc4ccccc34)ccn12 [GSK2333389]
AAK1
  %Inh: 0%
ABL1-nonphosphorylated
  %Inh: 0%
ABL1-phosphorylated
  %Inh: 0%
ABL2
  %Inh: 17%
ACVR1B
  %Inh: 0%
ACVR1
  %Inh: 0%

## c1ccc(-c2cc(-c3c[nH]nc3-c3ccccn3)ccn2)cc1 [GW576604]
AAK1
  %Inh: 23%
ABL1-nonphosphorylated
  %Inh: 0%
ABL1-phosphorylated
  %Inh: 0%
ABL2
  %Inh: 0%
ACVR1B
  %Inh: 37%
ACVR1
  %Inh: 0%

## NS(=O)(=O)CCc1cccc(Nc2nccc(-c3c(-c4cccc(NC(=O)c5c(F)cccc5F)c4)nn4ccccc34)n2)c1 [GSK336735]
AAK1
  %Inh: 0%
ABL1-nonphosphorylated
  %Inh: 95.3%
ABL1-phosphorylated
  %Inh: 16%
ABL2
  %Inh: 78%
ACVR1B
  %Inh: 7%
ACVR1
  %Inh: 0%

## COCCNC(=O)c1ccc(-c2cc(C(=O)NC3CC3)cc(F)c2C)cc1 [GW868318]
p38-alpha
  Kd: 7.3 nM
p38-beta
  Kd: 88 nM
AAK1
  %Inh: 0%
ABL1-nonphosphorylated
  %Inh: 43%
ABL1-phosphorylated
  %Inh: 28%
ABL2
  %Inh: 12%
ACVR1B
  %Inh: 17%
ACVR1
  %Inh: 7%

## Cc1nnc(-c2ccc(C)c(-c3ccc(C(=O)Nc4ccc(NS(C)(=O)=O)cc4)cc3)c2)o1 [GW702865]
p38-alpha
  Kd: 140 nM
AAK1
  %Inh: 0%
ABL1-nonphosphorylated
  %Inh: 0%
ABL1-phosphorylated
  %Inh: 0%
ABL2
  %Inh: 0%
ACVR1B
  %Inh: 0%
ACVR1
  %Inh: 0%

## CN1c2ccc(CNc3ccc(F)cc3)cc2-c2c(cnn2C)S1(=O)=O
AAK1
  %Inh: 0%
ABL1-nonphosphorylated
  %Inh: 21%
ABL1-phosphorylated
  %Inh: 0%
ABL2
  %Inh: 0%
ACVR1B
  %Inh: 0%
ACVR1
  %Inh: 0%

## CCc1nc(-c2cccc(C)c2)c(-c2ccnc(NCc3ccccc3)c2)s1
p38-alpha
  Kd: 150 nM
AAK1
  %Inh: 10%
ABL1-nonphosphorylated
  %Inh: 35%
ABL1-phosphorylated
  %Inh: 7%
ABL2
  %Inh: 21%
ACVR1B
  %Inh: 0%
ACVR1
  %Inh: 0%

## NS(=O)(=O)c1cccc(-c2ccc3ncc(N4CCOCC4)nc3c2)c1 [GSK1535721]
YSK4
  Kd: 3400 nM
AAK1
  %Inh: 26%
ABL1-nonphosphorylated
  %Inh: 1%
ABL1-phosphorylated
  %Inh: 0%
ABL2
  %Inh: 0%
ACVR1B
  %Inh: 0%
ACVR1
  %Inh: 21%

## CN(C(=O)c1ccc(-c2cc(-c3c[nH]nc3-c3ccccn3)ccn2)cc1)C1CCOCC1 [GW810083]
AAK1
  %Inh: 0%
ABL1-nonphosphorylated
  %Inh: 57%
ABL1-phosphorylated
  %Inh: 0%
ABL2
  %Inh: 0%
ACVR1B
  %Inh: 52%
ACVR1
  %Inh: 0%

## Fc1ccc(-c2ncn(CCCN3CCOCC3)c2-c2cccnc2)cc1 [SB-211743]
AAK1
  %Inh: 0%
ABL1-nonphosphorylated
  %Inh: 30%
ABL1-phosphorylated
  %Inh: 34%
ABL2
  %Inh: 0%
ACVR1B
  %Inh: 0%
ACVR1
  %Inh: 2%

## Fc1ccc(-c2nn3c(OCC(F)(F)F)cccc3c2-c2ccncc2)cc1 [GW514784]
AAK1
  %Inh: 0%
ABL1-nonphosphorylated
  %Inh: 0%
ABL1-phosphorylated
  %Inh: 0%
ABL2
  %Inh: 5%
ACVR1B
  %Inh: 61%
ACVR1
  %Inh: 13%

## Cc1nnc(-c2ccc3ncc(-c4ccc(S(C)=O)cc4)n3c2)o1 (stereo not shown)
AAK1
  %Inh: 41%
ABL1-nonphosphorylated
  %Inh: 44%
ABL1-phosphorylated
  %Inh: 6%
ABL2
  %Inh: 7%
ACVR1B
  %Inh: 0%
ACVR1
  %Inh: 0%

## COc1ccc(Nc2nccc(N3CCC(NC(=O)Nc4cc(C)ccc4C)C3)n2)cc1 (stereo not shown) [GSK1379741]
AAK1
  %Inh: 17%
ABL1-nonphosphorylated
  %Inh: 0%
ABL1-phosphorylated
  %Inh: 0%
ABL2
  %Inh: 14%
ACVR1B
  %Inh: 0%
ACVR1
  %Inh: 0%

## CCc1ccnc(/C=C/c2n[nH]c3cc(Sc4ccccc4C(=O)NC)ccc23)c1
AAK1
  %Inh: 22%
ABL1-nonphosphorylated
  %Inh: 98%
ABL1-phosphorylated
  %Inh: 89%
ABL2
  %Inh: 76%
ACVR1B
  %Inh: 3%
ACVR1
  %Inh: 0%

## O=C(Nc1n[nH]c2cc(-c3cccc(F)c3)ccc12)C1CC1 [SB-735464]
YSK4
  Kd: 310 nM
AAK1
  %Inh: 26%
ABL1-nonphosphorylated
  %Inh: 64%
ABL1-phosphorylated
  %Inh: 43%
ABL2
  %Inh: 8%
ACVR1B
  %Inh: 10%
ACVR1
  %Inh: 36%

## Cc1nnc(-c2ccc3occ(-c4ccc(C(C)O)cc4)c3c2)o1 (stereo not shown)
AAK1
  %Inh: 23%
ABL1-nonphosphorylated
  %Inh: 64%
ABL1-phosphorylated
  %Inh: 36%
ABL2
  %Inh: 8%
ACVR1B
  %Inh: 14%
ACVR1
  %Inh: 15%

## CNc1ncnc2[nH]ncc12 [SKF-18355]
AAK1
  %Inh: 0%
ABL1-nonphosphorylated
  %Inh: 34%
ABL1-phosphorylated
  %Inh: 11%
ABL2
  %Inh: 0%
ACVR1B
  %Inh: 4%
ACVR1
  %Inh: 0%

## CN1c2ccc(NCc3ccc(F)cc3)cc2-c2c(cnn2C)S1(=O)=O
AAK1
  %Inh: 0%
ABL1-nonphosphorylated
  %Inh: 21%
ABL1-phosphorylated
  %Inh: 9%
ABL2
  %Inh: 0%
ACVR1B
  %Inh: 0%
ACVR1
  %Inh: 0%

## Cc1ccc(C(=O)NCC(N)=O)cc1-n1c(C)cc(OCc2ccc(F)cc2F)c(Br)c1=O
p38-alpha
  Kd: 0.23 nM
p38-beta
  Kd: 10 nM
AAK1
  %Inh: 0%
ABL1-nonphosphorylated
  %Inh: 57%
ABL1-phosphorylated
  %Inh: 33%
ABL2
  %Inh: 27%
ACVR1B
  %Inh: 11%
ACVR1
  %Inh: 11%

## c1ccc(-c2n[nH]cc2-c2ccnc3ccccc23)nc1 [GW271431]
AAK1
  %Inh: 16%
ABL1-nonphosphorylated
  %Inh: 14%
ABL1-phosphorylated
  %Inh: 1%
ABL2
  %Inh: 16%
ACVR1B
  %Inh: 79%
ACVR1
  %Inh: 46%

## O=C(NOCC1CC1)c1ccc(F)c(F)c1Nc1ccc(I)cc1Cl
AAK1
  %Inh: 0%
ABL1-nonphosphorylated
  %Inh: 0%
ABL1-phosphorylated
  %Inh: 0%
ABL2
  %Inh: 0%
ACVR1B
  %Inh: 0%
ACVR1
  %Inh: 0%

## Cc1cccc(-c2nc(-c3ccc(S(C)(=O)=O)cc3)sc2-c2ccncc2)c1
p38-alpha
  Kd: 540 nM
AAK1
  %Inh: 8%
ABL1-nonphosphorylated
  %Inh: 0%
ABL1-phosphorylated
  %Inh: 0%
ABL2
  %Inh: 29%
ACVR1B
  %Inh: 0%
ACVR1
  %Inh: 0%

## Cl.Nc1ncnc2occ(-c3ccc(NC(=O)Nc4cc(C(F)(F)F)ccc4F)cc3)c12 [SB-707548]
AAK1
  %Inh: 0%
ABL1-nonphosphorylated
  %Inh: 99.1%
ABL1-phosphorylated
  %Inh: 50%
ABL2
  %Inh: 81%
ACVR1B
  %Inh: 0%
ACVR1
  %Inh: 1%

## CC(C)(C)n1cnc2c(N)ncnc21 [SKF-97359]
AAK1
  %Inh: 0%
ABL1-nonphosphorylated
  %Inh: 37%
ABL1-phosphorylated
  %Inh: 0%
ABL2
  %Inh: 1%
ACVR1B
  %Inh: 0%
ACVR1
  %Inh: 0%

## COc1ccc(Nc2ncc(C#N)c(Nc3ccccc3C(N)=O)n2)cc1N1CCN(C)CC1.Cl [GSK1558669]
AAK1
  %Inh: 97.2%
ABL1-nonphosphorylated
  %Inh: 100%
ABL1-phosphorylated
  %Inh: 100%
ABL2
  %Inh: 99.2%
ACVR1B
  %Inh: 33%
ACVR1
  %Inh: 33%

## O=C(NCCNc1ccnc(Nc2ccc(F)cc2)n1)c1cc2ccccc2s1 [GSK1379874]
ZAK
  Kd: > 10000 nM
AAK1
  %Inh: 0%
ABL1-nonphosphorylated
  %Inh: 0%
ABL1-phosphorylated
  %Inh: 0%
ABL2
  %Inh: 7%
ACVR1B
  %Inh: 0%
ACVR1
  %Inh: 9%

## O=C1NC(=O)C(N2CCc3ccccc32)=C1c1cccc(Cl)c1 [SB-408010]
AAK1
  %Inh: 2%
ABL1-nonphosphorylated
  %Inh: 33%
ABL1-phosphorylated
  %Inh: 0%
ABL2
  %Inh: 10%
ACVR1B
  %Inh: 14%
ACVR1
  %Inh: 0%

## CC(=O)Nc1ccc(COc2ccc(Nc3ccnc4cc(-c5ccccn5)ccc34)cc2)cc1.Cl [GW440148]
AAK1
  %Inh: 13%
ABL1-nonphosphorylated
  %Inh: 35%
ABL1-phosphorylated
  %Inh: 19%
ABL2
  %Inh: 11%
ACVR1B
  %Inh: 0%
ACVR1
  %Inh: 0%
